Data from PubChem BioAssay (EPA / NIEHS).
Inconclusive results are not listed. The source made the active and inactive calls. Rule for the calls, unless noted: active = hit-call score of the fitted dose curve at least 0.9, where 1 is the maximum; inactive = score below 0.9.

Legend:
[1] = read-out: E-selectin (Homo sapiens) (UniProt P16581); experiment: BSK_3C_Eselectin: BioMAP Diversity Plus: 3C Assay for Eselectin Biomarker Activity (AID 2283015); settings: primary human endothelial cells (HUVEC); actives raise or lower the signal
In short: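 ELISA read-out of E-selectin on endothelial monolayers after 24 h chemical treatment. Human umbilical vein primary cells served as the system, with DMSO defining baseline activity for bidirectional fitting.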

[2] = read-out: Interleukin-1 alpha (IL1a), IL1A (gene 3552); experiment: BSK_BE3C_IL1a: BioMAP Diversity Plus: BE3C Assay for Interleukin-1 alpha (IL1a) Biomarker Activity (AID 2283016); settings: primary human bronchial epithelial cells; actives raise or lower the signal
In short: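 Human primary bronchial epithelial cells, 24 h chemical exposure; IL-1a quantified by ELISA, fitted bidirectionally against DMSO. Cytotoxicity assessed in parallel by SRB total-protein staining at the time of measurement.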

[3] = read-out: Monocyte Chemoattractant Protein-1 (MCP1), CCL2 (gene 6347); experiment: BSK_3C_MCP1: BioMAP Diversity Plus: 3C Assay for Monocyte Chemoattractant Protein-1 (MCP1) Biomarker Activity (AID 2283017); settings: primary human endothelial cells (HUVEC); actives raise or lower the signal
In short: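 ELISA read-out of MCP-1 from human umbilical vein endothelial cell cultures harvested 24 h post-dosing. Gain or loss of signal was fitted relative to DMSO.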

[4] = read-out: Monocyte Chemoattractant Protein-1 (MCP1), CCL2 (gene 6347); experiment: BSK_4H_MCP1: BioMAP Diversity Plus: 4H Assay for Monocyte Chemoattractant Protein-1 (MCP1) Biomarker Activity (AID 2283018); settings: primary human endothelial cells (HUVEC); actives raise or lower the signal
In short: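 Human umbilical vein endothelial cells (4H system) exposed to chemicals for 24 h in 96-well format. MCP-1 measured by ELISA; bidirectional fitting against DMSO, with SRB total-protein staining in parallel cultures for cytotoxicity.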

[5] = read-out: Human Leukocyte Antigen - DR isotype (HLADR), HLA-DRA (gene 3122); experiment: BSK_3C_HLADR: BioMAP Diversity Plus: 3C Assay for Human Leukocyte Antigen - DR isotype (HLADR) Biomarker Activity (AID 2283019); settings: primary human endothelial cells (HUVEC); actives raise or lower the signal
In short: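 ELISA readout of surface HLA-DR on human umbilical vein endothelium, taken 24 h after chemical treatment. Gain- and loss-of-signal were both fitted relative to DMSO.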

[6] = read-out: Interleukin-8 (IL8), CXCL8 (gene 3576); experiment: BSK_3C_IL8: BioMAP Diversity Plus: 3C Assay for Interleukin-8 (IL8) Biomarker Activity (AID 2283020); settings: primary human endothelial cells (HUVEC); actives raise or lower the signal
In short: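 Primary human umbilical vein endothelial cells were dosed for 24 h. IL-8 was quantified by ELISA and fitted bidirectionally against DMSO. Cytotoxicity was assessed in parallel cultures by SRB staining at 560 nm.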

[7] = read-out: Monokine induced gamma interferon (MIG), CXCL9 (gene 4283); experiment: BSK_3C_MIG: BioMAP Diversity Plus: 3C Assay for Monokine induced gamma interferon (MIG) Biomarker Activity (AID 2283021); settings: primary human endothelial cells (HUVEC); actives raise or lower the signal
In short: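 HUVEC primary endothelial cultures dosed with chemical; MIG quantified by ELISA at 24 h. Data fitted bidirectionally against DMSO control, with parallel SRB total-protein staining for cytotoxicity.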

[8] = target: human Thyroid Receptor alpha (THRa1), THRA (gene 7067) (UniProt P10827); experiment: ATG_THRa1_TRANS: Attagene TRANS-FACTORIAL HepG2 Assay for human Thyroid Receptor alpha (THRa1) (AID 2283014; active = hit-call score of the fitted dose curve at least 0.9, where 1 is the maximum)
Sequence of human Thyroid Receptor alpha (THRa1), THRA (gene 7067) (P10827 whole entry, looked up, the tested form may be a part): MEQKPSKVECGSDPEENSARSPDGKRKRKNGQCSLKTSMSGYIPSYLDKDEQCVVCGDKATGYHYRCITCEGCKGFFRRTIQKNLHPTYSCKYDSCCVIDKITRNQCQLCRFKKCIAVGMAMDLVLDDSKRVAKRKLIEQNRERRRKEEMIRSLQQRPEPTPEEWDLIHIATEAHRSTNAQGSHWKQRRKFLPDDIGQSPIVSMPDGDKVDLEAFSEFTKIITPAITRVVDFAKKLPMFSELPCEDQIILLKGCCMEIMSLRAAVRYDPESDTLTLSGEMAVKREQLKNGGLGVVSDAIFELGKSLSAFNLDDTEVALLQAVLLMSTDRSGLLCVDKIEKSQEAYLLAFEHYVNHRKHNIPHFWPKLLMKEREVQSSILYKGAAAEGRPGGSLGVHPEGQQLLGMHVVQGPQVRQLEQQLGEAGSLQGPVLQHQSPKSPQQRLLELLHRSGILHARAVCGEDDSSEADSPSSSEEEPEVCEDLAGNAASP
In short: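 Reporter transcript induction, read by capillary electrophoresis of 6-FAM-labelled RT-PCR products, reflects activity of a transfected THRa1-Gal4 fusion in HepG2 liver cells. Cells were dosed for 24 h; activity was fitted in the positive direction against DMSO.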

[9] = target: human Retinoid X Receptor beta (RXRb), RXRB (gene 6257) (UniProt P28702); experiment: ATG_RXRb_TRANS: Attagene TRANS-FACTORIAL HepG2 Assay for human Retinoid X Receptor beta (RXRb) (AID 2283013; active = hit-call score of the fitted dose curve at least 0.9, where 1 is the maximum)
Sequence of human Retinoid X Receptor beta (RXRb), RXRB (gene 6257) (P28702 whole entry, looked up, the tested form may be a part): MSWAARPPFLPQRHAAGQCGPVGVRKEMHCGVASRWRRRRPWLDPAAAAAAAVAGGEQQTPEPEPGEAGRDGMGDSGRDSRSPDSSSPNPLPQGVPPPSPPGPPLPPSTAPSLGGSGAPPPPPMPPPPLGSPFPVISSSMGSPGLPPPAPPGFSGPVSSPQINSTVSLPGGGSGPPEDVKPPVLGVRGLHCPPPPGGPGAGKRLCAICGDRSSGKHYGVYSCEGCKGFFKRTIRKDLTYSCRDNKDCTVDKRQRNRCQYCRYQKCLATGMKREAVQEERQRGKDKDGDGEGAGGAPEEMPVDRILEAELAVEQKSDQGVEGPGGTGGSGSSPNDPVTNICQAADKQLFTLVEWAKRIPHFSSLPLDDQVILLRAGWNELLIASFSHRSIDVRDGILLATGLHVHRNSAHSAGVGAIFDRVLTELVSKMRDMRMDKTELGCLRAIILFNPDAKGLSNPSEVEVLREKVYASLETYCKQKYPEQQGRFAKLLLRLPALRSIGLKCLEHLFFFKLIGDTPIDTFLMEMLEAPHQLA
In short: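 HepG2 cells were transiently transfected with multiplexed GAL4-UAS reporters and a chimeric RXRb-Gal4 construct, then exposed for 24 h. Reporter mRNA was quantified by RT-PCR, FAM labeling, HpaI digestion and capillary electrophoresis; gain of signal was scored against DMSO.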

Measured: AC50

Sequence of E-selectin (Homo sapiens) (P16581 whole entry, looked up): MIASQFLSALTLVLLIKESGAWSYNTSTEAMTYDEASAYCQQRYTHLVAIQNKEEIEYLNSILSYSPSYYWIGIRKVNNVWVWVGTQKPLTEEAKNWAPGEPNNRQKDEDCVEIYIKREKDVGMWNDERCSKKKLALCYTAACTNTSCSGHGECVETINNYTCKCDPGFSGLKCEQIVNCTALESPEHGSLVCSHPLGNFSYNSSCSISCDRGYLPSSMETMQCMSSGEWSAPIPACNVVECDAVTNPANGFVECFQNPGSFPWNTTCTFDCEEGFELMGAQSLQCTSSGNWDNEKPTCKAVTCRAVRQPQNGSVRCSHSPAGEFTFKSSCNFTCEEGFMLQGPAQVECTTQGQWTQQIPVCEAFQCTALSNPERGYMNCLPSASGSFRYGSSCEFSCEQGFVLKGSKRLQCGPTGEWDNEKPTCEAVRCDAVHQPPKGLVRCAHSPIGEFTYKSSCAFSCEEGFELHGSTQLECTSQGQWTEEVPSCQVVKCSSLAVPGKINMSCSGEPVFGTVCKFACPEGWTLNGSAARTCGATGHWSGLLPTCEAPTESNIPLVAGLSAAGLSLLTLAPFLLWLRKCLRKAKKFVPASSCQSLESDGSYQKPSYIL

O=C(N[C@@H](c1ccccc1)[C@@H]1CCCCN1)c1cccc(C(F)(F)F)c1Cl
inactive: [1] | [4] | [7]
active: [2] 36 µM | [3] 20 µM | [5] 29.2 µM | [6] 12.7 µM

CCCCCCCCCCCCCCCCO
inactive: [8] | [1] | [2] | [3] | [4] | [5] | [6] | [7]

N[C@@H](Cc1c[nH]c2ccccc12)C(=O)O
inactive: [9] | [8] | [1] | [2] | [3] | [4] | [5] | [6] | [7]

Cc1cn([C@H]2C=C[C@@H](CO)O2)c(=O)[nH]c1=O
inactive: [1] | [2] | [3] | [4] | [5] | [6] | [7]

CC(C)c1cccc(C(C)C)c1NC(=O)NS(=O)(=O)c1cc(C(C)(C)O)co1
inactive: [1] | [2] | [3] | [4] | [5] | [6] | [7]

c1ccc2occc2c1
inactive: [8] | [1] | [2] | [3] | [4] | [5] | [6] | [7]

O=C(O)CC(O)(CC(=O)O)C(=O)O
inactive: [1] | [2] | [3] | [4] | [5] | [6] | [7]

C#CC(O)C(CC)CCCC (centres undefined)
inactive: [9] | [1] | [2] | [3] | [4] | [5] | [6] | [7]

CC(COCC(C)OC(=O)c1ccccc1)OC(=O)c1ccccc1 (centres undefined)
inactive: [8] | [1] | [2] | [3] | [4] | [5] | [6] | [7]

CC(=O)S[C@H](C(=O)N[C@H]1Cc2ccccc2[C@H]2CCC[C@@H](C(=O)O)N2C1=O)C(C)C
inactive: [1] | [2] | [3] | [4] | [5] | [6] | [7]

OCC(CO)n1cnc(-c2ccc(F)cc2)c1-c1ccnc(Oc2ccccc2)n1
active: [3] 1.08 µM | [5] 0.254 µM | [6] 0.852 µM
inactive: [1] | [2] | [4] | [7]

CN(C)CCCN(C)CCCN(C)C
active: [9] 23.8 µM
inactive: [1] | [2] | [3] | [4] | [5] | [6] | [7]

COC(=O)CCC(=O)OC
inactive: [1] | [2] | [3] | [4] | [5] | [6] | [7]

C/C=C/c1ccc(OC)cc1
inactive: [9] | [1] | [2] | [3] | [4] | [5] | [6] | [7]

CC(C)(C)c1ccccc1
inactive: [1] | [2] | [3] | [4] | [5] | [6] | [7]

CC1(C)C(=O)NC(=O)N1CO
inactive: [9] | [1] | [2] | [3] | [4] | [5] | [6] | [7]

Oc1ccc(O)cc1
active: [1] 13.8 µM | [5] 23.5 µM
inactive: [2] | [3] | [4] | [6] | [7]

CO[C@@H]1COCC[C@@H]1N[C@@H]1CC[C@@](C(=O)N2CCc3ncc(C(F)(F)F)cc3C2)(C(C)C)C1
inactive: [1] | [2] | [3] | [4] | [5] | [6] | [7]

CCCC(=O)O
inactive: [1] | [2] | [3] | [4] | [5] | [6] | [7]

Cc1cc(Cc2ccc(N)c(C)c2)ccc1N
inactive: [9] | [1] | [2] | [3] | [4] | [5] | [6] | [7]

O=C(Oc1ccccc1)c1cccc(C(=O)Oc2ccccc2)c1
inactive: [8] | [1] | [2] | [3] | [4] | [5] | [6] | [7]

O=C(O)c1[nH]n(-c2ccc(S(=O)(=O)O)cc2)c(=O)c1N=Nc1ccc(S(=O)(=O)O)cc1
inactive: [1] | [2] | [3] | [4] | [5] | [6] | [7]

Cc1ccc(-c2cc(C(F)(F)F)nn2-c2ccc(S(N)(=O)=O)cc2)cc1
active: [1] 30 µM | [2] 33.3 µM | [3] 37.8 µM | [4] 27.8 µM | [5] 31 µM | [6] 32.7 µM

OCC(O)CO
inactive: [1] | [2] | [3] | [4] | [5] | [6] | [7]

CC1=C(C)S(=O)(=O)CCS1(=O)=O
inactive: [8] | [1] | [2] | [3] | [4] | [5] | [6] | [7]

O=Cc1ccccc1C=O
inactive: [9] | [1] | [2] | [3] | [4] | [5] | [6] | [7]
